Molecules are shown by their SMILES. Activity calls are given as the source filed them. The calls were made as follows: active = hit-call score of the fitted dose curve at least 0.9, where 1 is the maximum; inactive = score below 0.9.

40 compounds from PubChem BioAssay (EPA / NIEHS) can be followed below.

The nature of the experiment: BSK_3C_Proliferation: Cell Proliferation Assessment in the BioMAP Diversity Plus: 3C Assay (AID 2283006).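 As to AC50: potency may reflect either rise or fall in cell number versus DMSO.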 As to conditions: primary human endothelial cells (HUVEC). As to the method: BSK_3C is a cell-based, multiplexed-readout assay that uses umbilical vein endothelium, a human vascular primary cell, with measurements taken at 24 hours after chemical dosing in a 96-well plate.BSK_3C_Proliferation is an assay component measured in the BSK_3C assay. It measures 0.1% sulforhodamine related to cell proliferation using Sulforhodamine staining technology.Data from the assay component BSK_3C_Proliferation was analyzed into 1 assay endpoint. This assay endpoint, BSK_3C_Proliferation, was analyzed with bidirectional fitting relative to DMSO as the negative control and baseline of activity. Using a type of viability reporter, measures of total protein for gain or loss-of-signal activity can be used to understand the viability at the cellular-level. Furthermore, this assay endpoint can be referred to as a secondary readout, because this assay has produced multiple assay endpoints where this one serves a viability function. To generalize the intended target to other relatable targets, this assay endpoint is annotated to the cell cycle intended target family, where the subfamily is proliferation.
The levels of cell surface (or secreted, indicated by the prefix "s") biomarker endpoints were measured by ELISA. Overt cytotoxicity to cells in confluent adherent cultures (all systems other than the BT system) was assessed by measuring total protein levels using sulforhodamine B (SRB) staining in parallel cultures at the time of biomarker measurements, indicated as SRB endpoints. For proliferation assays for adherent cell types, individual cell types are cultured at sub-confluence and relative cell numbers quantified by SRB staining at time points optimized for each system (48 h: 3C and CASM3C systems; 72 h: BT and HDF3CGF systems; 96 h: SAg system). SRB was performed by staining cells with 0.1% SRB after fixation with 10% TCA and reading wells at 560 nm.Viability and proliferation of PBMC (T cells) was quantified by Alamar Blue reduction for the SAg and BT systems. For PBMC viability (referred to as PBMC Cytotoxicity within the assay endpoint names), cells were plated (75,000/well in a 96-well plate) and then chemical samples added for 1 h before addition of activators, SEB and TSST-1 (20 ng/mL final concentration each). Cells were incubated for 90 h. Then, Alamar Blue (20 uL/well) (Invitrogen, Cat DAL1100) was added for 6 h, and the plates were read with a fluorescence microplate reader at 546/580 nm (excitation/emission). For PBMC proliferation, cells were plated and activated as above but incubated for only 16 h prior to addition of Alamar Blue. Plates were read after 6 h.
As for `CC(C)Oc1cccc(NC(=O)c2ccccc2C(F)(F)F)c1`, the result was inactive.

For the compound `CN/C(=N\[N+](=O)[O-])NCc1cnc(Cl)s1`, the outcome was inactive.

As to `CCOP(=S)(OCC)Oc1nc(Cl)n(C(C)C)n1`, the result was inactive.

For the compound `CC(C)=CC1C(C(=O)OCc2coc(Cc3ccccc3)c2)C1(C)C` (stereo not given), the AC50 is 10.3 µM (active).

In the case of `O=C(Nc1ccccc1-c1ccc(Cl)cc1)c1cccnc1Cl`, the result was inactive.

For `CCSC(=O)N1CCCCCC1`, the result was inactive.

On to `COc1cc(Cl)c(OC)cc1Cl`, for which the outcome was inactive.

Take `CO/N=C(/C1=NOCCO1)c1ccccc1Oc1ncnc(Oc2ccccc2Cl)c1F`: the AC50 is 17.4 µM (active).

Consider `CC(C)N1C(=O)N(c2ccccc2)CSC1=NC(C)(C)C`, for which the AC50 is 16.4 µM (active).

Consider `Cc1nc(N(C)C)nc(OC(=O)N(C)C)c1C`, for which the result was inactive.

With `CNC(=O)Oc1cccc2ccccc12`, the AC50 is 22.9 µM (active).

`COC(=O)NC(=S)Nc1ccccc1NC(=S)NC(=O)OC`: the outcome was inactive.

Take `CC(C)Nc1nc(Cl)nc(NC(C)C)n1`: the outcome was inactive.

Take `N#Cc1c(Cl)cccc1Cl`: the result was inactive.

Take `CCNC(=O)NC(=O)C(C#N)=NOC`: the outcome was inactive.

For `Cc1c(COC(=O)[C@@H]2[C@H](/C=C(\Cl)C(F)(F)F)C2(C)C)cccc1-c1ccccc1`, the AC50 is 12.7 µM (active).

Take `C=CCOC(=O)C(C)(C)OC(=O)c1cc(-n2c(=O)cc(C(F)(F)F)n(C)c2=O)ccc1Cl`: the result was inactive.

Consider `CSC(=O)c1c(C(F)F)nc(C(F)(F)F)c(C(=O)SC)c1CC(C)C`, for which the AC50 is 15.7 µM (active).

With `CCCCC(C#N)(Cn1cncn1)c1ccc(Cl)cc1` (stereo not given), the result was inactive.

Consider `CCNP(=S)(OC)O/C(C)=C/C(=O)OC(C)C` (stereo not given), for which the outcome was inactive.

With `COC(=O)c1c(C(F)F)nc(C(F)(F)F)c(C2=NCCS2)c1CC(C)C`, the AC50 was 36.9 µM (active).

As to `COc1cc(OC)nc(NC(=O)NS(=O)(=O)c2ncccc2OCC(F)(F)F)n1`, the outcome was inactive.

`O=C1C2CC=CCC2C(=O)N1SC(Cl)(Cl)Cl` (stereo not given): the AC50 was 32.4 µM (active).

With `CN=C=S`, the result was inactive.

Consider `O=C(O)c1c(Cl)ccc2cc(Cl)cnc12`, for which the outcome was inactive.

With `CCN(CC)C(=O)C(C)Oc1cccc2ccccc12` (stereo not given), the AC50 is 6.69 µM (active).

`CC1(C)CON(Cc2ccccc2Cl)C1=O`: the outcome was inactive.

In the case of `CCOC(=O)C(C)OC(=O)c1cc(Oc2ccc(C(F)(F)F)cc2Cl)ccc1[N+](=O)[O-]` (stereo not given), the result was inactive.

Regarding `CCOP(=O)(OCC)Oc1nc(Cl)c(Cl)cc1Cl`, the AC50 was 8.46 µM (active).

On to `COP(=S)(OC)Oc1ccc([N+](=O)[O-])c(C)c1`, for which the concentration at half-maximal activity (AC50) was 25.6 µM (active).

`CC(C)NC(=O)N1CC(=O)N(c2cc(Cl)cc(Cl)c2)C1=O`: the result was inactive.

As to `CCCCOCN(C(=O)CCl)c1c(CC)cccc1CC`, the AC50 was 28.2 µM (active).

Turning to `Clc1cccc(C(Cl)(Cl)Cl)n1`, the outcome was inactive.

Regarding `CCCC(=NOCC)C1=C(O)CC(CC(C)SCC)CC1=O` (stereo not given), the result was inactive.

As for `Cc1cnc(C2=NC(C)(C(C)C)C(=O)N2)c(C(=O)O)c1` (stereo not given), the result was inactive.

As to `CNC(=O)N(C)c1nnc(C(C)(C)C)s1`, the result was inactive.

For the compound `Cc1cc(C)nc(Nc2ccccc2)n1`, the outcome was inactive.

`OC(c1ccc(Cl)cc1)(c1ccc(Cl)cc1)C(Cl)(Cl)Cl`: the AC50 was 11.6 µM (active).

Regarding `CCCCC(O)(Cn1cncn1)c1ccc(Cl)cc1Cl` (stereo not given), the AC50 is 26.2 µM (active).

With `Nc1c(Cl)c(Cl)nc(C(=O)O)c1Cl`, the outcome was inactive.

What is called AC50 is the concentration giving half of the maximal activity seen.
